Screening results as filed in PubChem BioAssay.
SMN2 splice up = SMN2 splice variant enhancement. 2.8% of 210,000 active. Potency, µM (top dose mostly 46.1 µM), without a hit: at the highest dose activity change, positive = activation, hits mostly activators. HEK293 SMN2-luciferase splicing reporter, luminescence, 30-36 h; further: % of control where 0% means no effect; nearly all actives have a fitted effect of over 55% in size
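HEK293 cells carry an SMN2 minigene-luciferase reporter in which exon 7 inclusion puts luciferase in frame. Cells were seeded at 2000 cells/well, attached for 10-12 hours, then exposed to compounds for 30-36 hours at 37C before ONE-Glo luminescence.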
ELG1 repair inh = ELG1-dependent DNA repair inhibition. HEK293T ELG1-luciferase reporter, luminescence, 16 h; DNA damage induced by 5-fluorouridine. 2.3% of 330,000 active. Potency, µM (top dose mostly 46.1 µM), for the others: at the top dose activity change, negative = inhibition, usual class: inhibitors; further: on the % scale 0 is the no-effect control and ±100 the full control effect; nearly all actives have a fitted effect of over 55% in size
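HEK293T cells expressing luciferase-tagged ELG1 (2,000/well) received 5-Fluorouridine plus compound or DMSO for 16 hr at 37 °C. Luciferase was read by ONE-Glo luminescence after 30 min at room temperature.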
ELG1 genotox = genotoxicity induction in ELG1-luciferase HEK293T cells. HEK293T ELG1-luciferase reporter, luminescence, 16 h. Potency, µM (highest dose often 46 µM), for the others: at the highest dose activity change, positive = activation, hits mostly activators. 1.3% of 330,000 active. AID 504466; further: % of control where 0% means no effect; nearly all actives have a fitted effect of over 60% in size
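Luminescence read-out: rising ELG1-luciferase signal, reflecting elevated ELG1 protein under genetic stress, flags genotoxic compounds. Cells were treated for 16 hr at 37 °C before ONE-Glo detection.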
Rab9 promoter act = Rab9 promoter activation; Potency, µM (series often up to 9.22 µM), inactives show at the top dose activation, negative = inhibition, actives largely listed as activators; Huh7 Rab9 promoter-luciferase reporter, luminescence, 24 h; 2.8% of 320,000 active; AID 485297; further: % of control where 0% means no effect; nearly all actives have a fitted effect of over 60% in size
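Steps: seed 1500 Huh7 Rab9-luc cells per well, rest 2 h at 37 °C; add compound in DMSO; incubate 24 h; add luciferase reagent, 10 min ambient; read luminescence.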
FLuc modulator = counter-screen for miR-21 project: firefly luciferase inhibitors or activators | 6.9% of 360,000 active | Potency, µM (top dose mostly 57.5 µM), inactives show at the top dose activity change, negative = inhibition, actives largely listed as inhibitors | purified FLuc, Km substrates, luminescence inhibition | P08659;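 further: plate controls were vehicle for no effect and reference inhibitor for full effect; nearly all actives have a fitted effect of over 55% in size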
Target sequence (P08659 whole entry, looked up): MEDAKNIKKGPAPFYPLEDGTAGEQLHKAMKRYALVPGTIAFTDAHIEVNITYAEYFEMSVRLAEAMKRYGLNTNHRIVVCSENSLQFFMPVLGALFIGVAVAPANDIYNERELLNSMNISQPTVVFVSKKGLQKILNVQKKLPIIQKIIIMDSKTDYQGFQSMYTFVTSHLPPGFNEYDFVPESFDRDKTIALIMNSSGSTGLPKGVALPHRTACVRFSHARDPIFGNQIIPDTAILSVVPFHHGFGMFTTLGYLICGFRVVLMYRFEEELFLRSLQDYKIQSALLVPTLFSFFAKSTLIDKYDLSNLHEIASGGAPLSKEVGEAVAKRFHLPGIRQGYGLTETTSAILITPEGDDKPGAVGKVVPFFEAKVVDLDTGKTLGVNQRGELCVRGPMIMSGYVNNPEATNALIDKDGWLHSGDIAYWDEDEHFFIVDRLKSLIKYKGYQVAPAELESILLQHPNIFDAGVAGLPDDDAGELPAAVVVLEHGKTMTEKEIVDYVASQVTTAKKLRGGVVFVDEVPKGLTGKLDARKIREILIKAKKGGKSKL
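Purified P. pyralis luciferase (10nM final) with 10uM D-luciferin and 10uM ATP (Km levels) in 50mM Tris acetate pH 7.5, 10mM Mg acetate, 0.01% Tween-20, 0.05% BSA; qHTS 6-point titration, ~60 µM downward; luminescence read.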
NPC1 promoter act = NPC1 promoter activation | Huh7 NPC1 promoter luciferase reporter, 24 h | 2.4% of 320,000 active | AID 485313 | Potency, µM (titrated, usually from 9.22 µM), for inactives: top-dose activation, hits mostly activators; further: % of control where 0% means no effect; nearly all actives have a fitted effect of over 60% in size
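Cells: Huh7 expressing luciferase under the NPC1 promoter, 1500/well. Seeded 2 h, compound added, incubated 24 h at 37 °C. Luciferase reagent, 10 min ambient, then luminescence.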
Active calls of the source: *; ? = inconclusive; · = not tested or not shown; [ ] = dose if it differs, or a comment. Shown are actives, neighbours in structure and some others; about 9.2% of the full set was active somewhere. The call rests on the fitted dose curve; in most records, active means well fitted curve in the direction sought with a large enough effect; inconclusive means small, poorly fitted or top-dose-only effect, or another doubt; inactive means no such curve, though single readings can be large; an effect the other way counts as inactive or inconclusive. Potency means the concentration at half of the fitted maximal effect.

SMILES | SMN2 splice up | ELG1 repair inh | ELG1 genotox | Rab9 promoter act | FLuc modulator | NPC1 promoter act
COc1ccccc1Nc1nc2c(s1)CCC2 | -16% | ? | 16% | 27% | 15µM* | 28%
O=c1[nH]c2ccccc2nc1/C=C(\O)C1CC1 | 8% | 14% | 6% | 3% | -1% | 2%
COc1cc(/C=C(\C#N)c2nc3ccc(C)cc3[nH]2)cc([N+](=O)[O-])c1O | ? | ? | ? | ? | 3.8µM* | 15%
COC(=O)C(C(C)=O)C1c2ccccc2C=C(C)N1C(=O)OC (stereo not given) | -3%[9.22 µM] | · | · | · | · | ·
COc1cccc(N=Nc2c(C)[nH]n(-c3ccccc3)c2=O)c1 | · | ? | ? | ? | 11µM* | ?
CCOC(=O)c1cc(-c2ccccc2)nn1Cc1cc(CC)no1 | · | ? | ? | ? | ? | 21%
COc1ccc(-c2cc(OC)c3ccccc3n2)cc1 | 9% | 7% | -1% | -2% | 19µM* | -2%
COc1ccc(/C=N/n2c(N)nc(-c3ccccc3)c2-c2ccccc2)cc1 | -49% | -5% | -4% | 13% | ? | 14%
O=C(c1cccnc1)N1CCCc2ccccc21 | -3% | 13% | 3% | 7% | 3% | 1%
CCC(=O)N1CCc2cc(Br)cc(S(=O)(=O)N3CCC(C(=O)Nc4ccccc4CC)CC3)c21 | 17% | · | · | · | 3% | ·
CC(C)(C)C(=O)NC(=S)NCCc1ccccc1 | 14% | ? | 12% | ? | 17µM* | ?
CC(=O)Nc1ccc(NC(=O)C(=O)c2cn(CC(=O)N3CCCC3)c3ccccc23)cc1 | · | 7% | -6% | 0% | -13% | 7%
CCOC(=O)c1ccc(Nc2ncccc2[N+](=O)[O-])cc1 | · | ? | ? | 1µM* | 7.6µM* | 2.5µM*
COc1ccc(/C=C2\CCC(C3CCCC3)C2=O)c(OC)c1OC (stereo not given) | · | 21% | 11% | 0%[1.84 µM] | 24µM* | -4%
Fc1ccc(-c2csc(-c3cccnc3)n2)cc1F | · | ? | 12% | ? | ? | ?
COc1ccc(OCC(=O)NCCc2c[nH]c3ccccc23)cc1 | · | 0% | -2% | -1% | 1% | -1%
Cc1ccc(NC(=O)c2c(C)cc(C)nc2SCC(=O)Nc2ccc(Br)cc2)cc1 | · | · | · | · | -10% | ·
O=C1NC(=O)C(c2cccs2)(c2cccs2)N1 | · | -3% | 1% | 2% | 0% | 1%
COc1ccc(NC(=O)/C=C/c2ccc(C)o2)cc1S(=O)(=O)N1CCOCC1 | -28% | ? | -5% | -5% | -2% | -1%
Brc1ccc(-c2nnc(-c3ccco3)o2)cc1 | · | ? | ? | 4µM* | 8.5µM* | 3.2µM*
CCCN1CCN(C(=O)c2ccccc2-c2nc3ccccc3s2)CC1 | 10% | 9% | 0% | -1% | 1% | 2%
COc1ccc(-c2noc(CCC(=O)Nc3cccnc3)n2)cc1 | · | 15% | 4% | -2% | ? | -4%
Cc1ccc(CN(C(=O)COc2ccc(C(C)(C)C)cc2)C2CCS(=O)(=O)C2)o1 (stereo not given) | -31% | · | · | · | -10% | ·
COc1ccc(CCNC2=C(Cl)C(=O)N(CCc3ccc(OC)c(OC)c3)C2=O)cc1OC | -52% | 13µM* | -10% | 2% | -1% | -1%
Cc1ccc(S(=O)(=O)NCCC(=O)N2CCCCCCC2)cc1 | · | 6% | 2% | -3% | 3% | -4%
SMILES | SMN2 splice up | ELG1 repair inh | ELG1 genotox | Rab9 promoter act | FLuc modulator | NPC1 promoter act
COc1cc(OC)cc(-c2nnc(SCC(=O)c3ccc([N+](=O)[O-])cc3)o2)c1 | -4% | · | · | · | 4% | ·
COc1ccc(-c2nc(CN3CCN(C(=O)c4ccco4)CC3)c(C)o2)c(OC)c1C | · | 12µM* | -8% | -3% | -3% | -1%
CCOC(=O)c1c(C)c(C(=O)NCCc2ccccc2)c(C)n1C | 16µM* | ? | ? | 3.5µM* | ? | ?
CC(C)CCNC(=O)c1ccc(Cn2c(=O)c3cccn3c3cccnc32)cc1 | · | · | · | · | -4% | ·
CCc1noc(C)c1C(=O)Nc1nc2ccc(F)cc2s1 | · | ? | 9% | ? | 17µM* | ?
COc1ccc(/C=C/C(=O)Nc2cccc(S(=O)(=O)NC3=NCCCCC3)c2)cc1 | · | ? | 9% | 27% | 0.67µM* | ?
CCOc1ccc(NC(=O)c2ccccc2CO)cc1 | 12% | ? | ? | ? | 17µM* | ?
CCOc1ccc(NC(=O)C(CC)n2nc(C)c3c(C)n(-c4ccccc4)nc3c2=O)cc1 (stereo not given) | · | ? | -2% | -3% | -9% | -1%
O/N=C/c1ccccc1OCc1ccccc1Cl | 1% | ? | 2% | 1% | -5% | 3%
CCCCn1nc(C(=O)N(CC)CC(=O)Nc2c(F)cccc2F)c2ccccc2c1=O | · | ? | -3% | -2% | 2% | -2%
c1ccc(CSc2ccc(-c3ccc4c(c3)OCO4)nn2)cc1 | 18µM* | ? | ? | 3.2µM* | 2.7µM* | 3.5µM*
O=C(CCSCc1ccccc1F)N1CCN(c2ccccn2)CC1 | ? | ? | 18µM* | ? | 19µM* | 24%
Cc1cc(-c2csc(N)n2)c(C)n1Cc1ccco1 | ? | 7% | -2% | 0% | ? | 0%
Cc1cc(C)cc(NC(=O)C(=O)NC(C)c2ccccc2)c1 (stereo not given) | -16% | · | · | · | 5% | ·
COc1ccc(-c2csc(NC(=O)CSCc3c(C)noc3C)n2)cc1OC | · | 12µM* | -13% | 12% | -8% | 0%
COc1ccc(N/N=C(\C#N)C(N)=O)cc1 | 19% | ? | 9% | -2% | -17% | 9%
COc1ccccc1OCCn1cc(/C=N/NC(N)=S)c2ccccc21 | -9% | 18µM* | -9% | -7% | -6% | 1%
Cc1cccc(Nc2nc(-c3c(C)nc4ccccn34)cs2)c1 | -38% | ? | -15% | -20% | ? | -24%
COc1ccc(C(=O)CSc2cc(C)nc(SCC(=O)c3ccc(C)cc3)n2)cc1 | -84% | 5.2µM* | 0% | 0% | 2% | -20%
O=C(COc1ccccc1C(=O)c1cnn(-c2ccccc2)c1)Nc1ccccc1 | 25µM* | ? | 5% | ? | 1.5µM* | 26%
CCOC(=O)c1sc2nc(C)nc(NCc3cccnc3)c2c1C | -3% | 15µM* | -3% | 4% | -3% | 1%
